# Experimental data as given in PubChem BioAssay (NCATS).
# Records with an inconclusive call do not appear. Where a call stands in place of a potency, no number is given. The source holds several records for some structures; these can differ, active in one and inactive in another. Activity calls are given as the source filed them. Unless noted, calls follow the shape of the dose curve; as a rule, active = well fitted curve in the direction sought with a large enough effect; inconclusive = small, poorly fitted or top-dose-only effect, or another doubt; inactive = no such curve, though single readings can be large; an effect the other way counts as inactive or inconclusive.
# Tests used:
# [1] = test system: Zika virus NS2B-NS3 protease; experiment: Primary screen GU AMC qHTS for Zika virus inhibitors (AID 1347154); also: nearly all actives have a fitted effect of over 70% in size
# Summary of the method: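 Unlinked Zika NS2B hydrophilic domain/NS3 protease domain noncovalent complex (25 nM final) in 10 mM Tris-HCl pH 8.0, 0.01% Tween 20, with AMC peptide substrate. Fluorescence (ex 340, em 450 nm) change over 15 min, room temperature; percent inhibition fitted to 4-parameter Hill equation.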
# [2] = Confirmatory qHTS for small molecule stabilizers of the endoplasmic reticulum resident proteome: Secreted ER Calcium Modulated Protein (SERCaMP) assay (AID 1508628); also: nearly all actives have a fitted effect of over 40% in size; also: potency is read from the fitted curve at half-maximal effect
# Summary of the method: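 SH-SY5Y cells stably expressing GLuc-SERCaMP, treated 16 h with compound (primary 1.53, 7.67, 38.3 uM; confirmation 11 concentrations, up to 76.6 uM), then 100 nM thapsigargin for 4 h. Secreted Gaussia luciferase in medium read by coelenterazine luminescence.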
# [3] = Counterscreen qHTS for small molecule stabilizers of the endoplasmic reticulum resident proteome: GLuc-NoTag assay (AID 1508627); also: potency is read from the fitted curve at half-maximal effect;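 as to activity change, negative = inhibition: SH-SY5Y cells given compound then 100 nM thapsigargin to empty ER calcium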
# Summary of the method: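 SH-SY5Y cells stably expressing constitutively secreted GLuc (no SERCaMP tag) were pre-incubated 5 h, treated with compound for 19 h, then 100 nM thapsigargin for 4 h at 37C; medium GLuc read by coelenterazine luminescence.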
# [4] = Primary qHTS for inhibitors of nuclear receptor binding SET domain protein 2 (NSD2) in an RCH-ACV wild type WT cells (2C) (AID 1645877); also: nearly all actives have a fitted effect of over 70% in size; also: potency is read from the fitted curve at half-maximal effect
# [5] = biological target: Cytochrome P450 1A2 (Homo sapiens) (UniProt P05177); experiment: p450-cyp1a2 (AID 410; calls by dose curve; also: potency is read from the fitted curve at half-maximal effect)
# Summary of the method: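 Luminescent readout of luciferin formed from Luciferin-ME by human CYP1A2; data normalized against complete inhibition by 57 uM furafylline. Enzyme 20nM, substrate 100uM at Km, 100mM KPO4 buffer, 60 min reaction at room temperature.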
# [6] = biological target: Glucocorticoid receptor (Homo sapiens) (UniProt P04150); experiment: GR-GFP Redistribution (AID 450;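 active = compounds whose dose series gives a full or clear partial fitted curve of increased nuclear translocation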; also: potency is read from the fitted curve at half-maximal effect); conditions: U2OS GR-GFP nuclear translocation, laser cytometry, 2 h
# [7] = biological target: Glucocorticoid receptor (Homo sapiens) (UniProt P04150); experiment: GR-EFC Redistribution (AID 451; calls by dose curve; also: potency is read from the fitted curve at half-maximal effect); conditions: CHO-K1 GR-EFC translocation, beta-gal luminescence, 2 h
# Summary of the method: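 CHO-K1 cells stably expressing nuclear-localized β-gal enzyme acceptor and GR fused C-terminally to the enzyme donor fragment; ligand-driven nuclear translocation restores β-gal by complementation. Compounds titrated up to 46 uM final, 2 h at 37 °C; luminescence read.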
# [8] = biological target: Mitogen-activated protein kinase 10 (Mus musculus) (UniProt Q61831); experiment: JNK3 AlphaScreen Assay (AID 530; active = well fitted curve in either direction with a large enough effect, not every such curve was filed as active;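 also: kinase came from lysate of stimulated human HepG2 cells; signal reports phosphorylation of biotinylated GST-cJun 1-79 at Ser73 with 10 µM ATP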)
# Summary of the method: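 Inhibitors reduce antibody binding to phosphorylated biotin-cJun, lowering AlphaScreen luminescence. Lysates from HepG2 cells pre-activated by IL-1beta plus TNF-alpha supplied JNK3; compounds were titrated.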
# [9] = biological target: 3',5'-cyclic-AMP phosphodiesterase 4B (Homo sapiens) (UniProt Q07343); experiment: qHTS Assay for Inhibitors of PDE-IV (AID 607; active = well fitted activation curve with a large enough effect in the main read-out, with a control signal flat, not every such curve was filed as active)
# Summary of the method: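 Cell-based read-out of cAMP via a modified cyclic nucleotide-gated channel and membrane potential dye (535/590 nm) in HEK293 cells expressing PDE4 endogenously. Compounds tested up to 22.9 uM final; 100 uM RO 20-1724 reference.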
# [10] = biological target: Ubiquitin carboxyl-terminal hydrolase 1 (Homo sapiens) (UniProt O94782); experiment: Inhibitors of USP1/UAF1: Pilot qHTS (AID 504865);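 also: rhodamine fluorescence freed from ubiquitin-rhodamine substrate followed over time; top concentration of the series differs between compounds; nearly all actives have a fitted effect of over 35% in size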
# Summary of the method: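 1nM USP1/UAF1 + cpd, 15 min RT; start w/ Ub-Rho 150nM final; kinetic FL 480/540 nm, 6 reads q60 s. Buffer 50mM HEPES pH 7.8, 0.5mM EDTA, 1mM TCEP, 0.01% Tween-20, 0.1 mg/ml BSA.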
# [11] = biological target: DNA dC->dU-editing enzyme APOBEC-3G (Homo sapiens) (UniProt Q9HC16); experiment: qHTS for inhibitors of Vif-A3G interactions: Validation (AID 588379)
# Summary of the method: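 HeLa cells stably expressing Vif and A3G-eYFP, 700 cells/well, incubated overnight at 37 deg C, then exposed to compound overnight at 37 deg C. Inhibition of Vif-mediated degradation read as increased yellow fluorescence (Ex 488/Em 500-530) by laser-scanning cytometry.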
# [12] = Primary qHTS for small molecule stabilizers of the endoplasmic reticulum resident proteome: Secreted ER Calcium Modulated Protein (SERCaMP) assay (AID 1508630)
# Summary of the method: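 GLuc-SERCaMP-expressing SH-SY5Y cells, pretreated 16 h with compound, are challenged with thapsigargin to empty ER calcium stores; after 4 h, coelenterazine is added directly to the medium and luminescence is imaged.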
# [13] = Primary qHTS for inhibitors of nuclear receptor binding SET domain protein 2 (NSD2) in an isogenic RCH-ACV NSD2 p.E1099K mutant (9B) (AID 1645876); also: potency is read from the fitted curve at half-maximal effect; nearly all actives have a fitted effect of over 70% in size
# [14] = biological target: Catechol O-methyltransferase (Homo sapiens) (UniProt P21964); experiment: Confirmatory Screen for Target Class Profiling of Small Molecule Inhibitors of Methyltransferases (AID 1745852; calls by dose curve; also: potency is read from the fitted curve at half-maximal effect); conditions: MTase-Glo luminescence, SAH detection, recombinant enzyme; measured here: COMT max response; stronger effect = lower value
# [15] = biological target: Guanidinoacetate N-methyltransferase (Homo sapiens) (UniProt Q14353); experiment: as above; conditions: activity change, negative = inhibition: at 57.3 µM (top of the series) unless noted
# [16] = biological target: Nicotinamide N-methyltransferase (Homo sapiens) (UniProt P40261); experiment: as above; conditions: MTase-Glo luminescence, SAH detection, recombinant enzyme; measured here: NNMT max response; stronger effect = lower value
# [17] = biological target: Phenylethanolamine N-methyltransferase (Homo sapiens) (UniProt P11086); experiment: as above; conditions: MTase-Glo luminescence, SAH detection, recombinant enzyme; measured here: PNMT max response; stronger effect = lower value
# [18] = biological target: Glutathione peroxidase 1 (Homo sapiens) (UniProt P07203); experiment: Primary qHTS Assay for Inhibitors of Recombinant Selenoprotein Glutathione Peroxidase 1 (GPX1) (AID 1845191); also: nearly all actives have a fitted effect of over 65% in size
# Summary of the method: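 Recombinant GPX1 (10 nM final) was preincubated with compound for 30 min at room temperature, then reacted with 1 mM GSH, 0.5 mM CHP, 0.5 mM NADPH and 100 nM glutathione reductase; NADPH fluorescence (340/450 nm) was read at 0 and 15 min.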
# [19] = biological target: Cytochrome P450 3A4 (Homo sapiens) (UniProt P08684); experiment: qHTS Assay for Activators of Cytochrome P450 3A4 (AID 885); also: nearly all actives have a fitted effect of over 65% in size
# Summary of the method: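 Signal was normalized against complete inhibition by 57 uM ketoconazole. The reaction used 20nM CYP3A4 with 25uM Luciferin-PPXE, 10-min compound preincubation and a 60-min NADPH-supported step at RT.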
# [20] = biological target: Cytochrome P450 2C19 (Homo sapiens) (UniProt P33261); experiment: qHTS Assay for Inhibitors and Substrates of Cytochrome P450 2C19 (AID 899); also: nearly all actives have a fitted effect of over 60% in size
# Summary of the method: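 In 50mM KPO4, the reaction held 5nM enzyme and KM-level (10uM) Luciferin-H EGE; it ran 60 min at 37C after NADPH regeneration and a 10 min compound preincubation. Luminescence values were scaled to 57uM ketoconazole as complete inhibition.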
# Sequence of Glucocorticoid receptor (Homo sapiens) (P04150 whole entry, looked up, the tested form may be a part): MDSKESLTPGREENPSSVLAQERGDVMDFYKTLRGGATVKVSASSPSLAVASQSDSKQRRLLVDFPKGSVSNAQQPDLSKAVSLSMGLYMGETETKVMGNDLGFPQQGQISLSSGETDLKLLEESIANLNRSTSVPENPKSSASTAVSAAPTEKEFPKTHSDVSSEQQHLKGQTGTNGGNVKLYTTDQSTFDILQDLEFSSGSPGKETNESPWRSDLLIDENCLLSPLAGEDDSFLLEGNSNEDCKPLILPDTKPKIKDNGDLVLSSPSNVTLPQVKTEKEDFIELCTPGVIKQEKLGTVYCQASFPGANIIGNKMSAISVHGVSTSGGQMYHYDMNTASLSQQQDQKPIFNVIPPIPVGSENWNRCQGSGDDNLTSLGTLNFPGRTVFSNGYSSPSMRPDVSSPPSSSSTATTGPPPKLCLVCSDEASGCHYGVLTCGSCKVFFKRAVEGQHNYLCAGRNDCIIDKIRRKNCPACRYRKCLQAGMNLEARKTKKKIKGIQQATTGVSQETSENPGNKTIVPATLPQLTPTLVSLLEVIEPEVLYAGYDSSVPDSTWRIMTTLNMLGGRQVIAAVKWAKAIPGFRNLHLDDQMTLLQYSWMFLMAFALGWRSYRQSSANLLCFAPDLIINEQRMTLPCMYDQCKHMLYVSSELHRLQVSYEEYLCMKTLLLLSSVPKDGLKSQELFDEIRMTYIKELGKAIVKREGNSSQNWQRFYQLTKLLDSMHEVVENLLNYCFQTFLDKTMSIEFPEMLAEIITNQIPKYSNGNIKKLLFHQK
# Sequence of Cytochrome P450 1A2 (Homo sapiens) (P05177 whole entry, looked up): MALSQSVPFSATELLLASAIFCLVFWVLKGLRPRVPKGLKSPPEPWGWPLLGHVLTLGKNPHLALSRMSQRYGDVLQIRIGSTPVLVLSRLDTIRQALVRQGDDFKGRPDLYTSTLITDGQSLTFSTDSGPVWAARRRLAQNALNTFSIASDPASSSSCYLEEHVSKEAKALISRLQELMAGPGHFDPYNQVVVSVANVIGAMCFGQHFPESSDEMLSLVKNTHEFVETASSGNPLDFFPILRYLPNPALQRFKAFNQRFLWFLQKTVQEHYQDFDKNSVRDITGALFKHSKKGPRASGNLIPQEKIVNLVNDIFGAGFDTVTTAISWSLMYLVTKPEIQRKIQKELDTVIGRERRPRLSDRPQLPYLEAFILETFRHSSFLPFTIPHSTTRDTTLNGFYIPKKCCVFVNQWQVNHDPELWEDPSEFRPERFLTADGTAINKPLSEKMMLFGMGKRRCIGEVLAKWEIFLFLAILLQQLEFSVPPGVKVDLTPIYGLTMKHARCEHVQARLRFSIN
# Sequence of DNA dC->dU-editing enzyme APOBEC-3G (Homo sapiens) (Q9HC16 whole entry, looked up): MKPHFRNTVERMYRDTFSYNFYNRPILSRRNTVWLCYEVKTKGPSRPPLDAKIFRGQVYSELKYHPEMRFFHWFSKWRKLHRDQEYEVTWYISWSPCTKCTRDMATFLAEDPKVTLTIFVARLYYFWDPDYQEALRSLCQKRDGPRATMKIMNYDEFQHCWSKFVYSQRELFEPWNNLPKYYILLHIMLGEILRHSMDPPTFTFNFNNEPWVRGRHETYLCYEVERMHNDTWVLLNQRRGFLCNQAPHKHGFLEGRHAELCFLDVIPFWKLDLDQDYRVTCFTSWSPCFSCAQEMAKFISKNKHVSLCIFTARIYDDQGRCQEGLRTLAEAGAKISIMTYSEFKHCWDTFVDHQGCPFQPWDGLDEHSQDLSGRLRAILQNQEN
# Sequence of Ubiquitin carboxyl-terminal hydrolase 1 (Homo sapiens) (O94782 whole entry, looked up): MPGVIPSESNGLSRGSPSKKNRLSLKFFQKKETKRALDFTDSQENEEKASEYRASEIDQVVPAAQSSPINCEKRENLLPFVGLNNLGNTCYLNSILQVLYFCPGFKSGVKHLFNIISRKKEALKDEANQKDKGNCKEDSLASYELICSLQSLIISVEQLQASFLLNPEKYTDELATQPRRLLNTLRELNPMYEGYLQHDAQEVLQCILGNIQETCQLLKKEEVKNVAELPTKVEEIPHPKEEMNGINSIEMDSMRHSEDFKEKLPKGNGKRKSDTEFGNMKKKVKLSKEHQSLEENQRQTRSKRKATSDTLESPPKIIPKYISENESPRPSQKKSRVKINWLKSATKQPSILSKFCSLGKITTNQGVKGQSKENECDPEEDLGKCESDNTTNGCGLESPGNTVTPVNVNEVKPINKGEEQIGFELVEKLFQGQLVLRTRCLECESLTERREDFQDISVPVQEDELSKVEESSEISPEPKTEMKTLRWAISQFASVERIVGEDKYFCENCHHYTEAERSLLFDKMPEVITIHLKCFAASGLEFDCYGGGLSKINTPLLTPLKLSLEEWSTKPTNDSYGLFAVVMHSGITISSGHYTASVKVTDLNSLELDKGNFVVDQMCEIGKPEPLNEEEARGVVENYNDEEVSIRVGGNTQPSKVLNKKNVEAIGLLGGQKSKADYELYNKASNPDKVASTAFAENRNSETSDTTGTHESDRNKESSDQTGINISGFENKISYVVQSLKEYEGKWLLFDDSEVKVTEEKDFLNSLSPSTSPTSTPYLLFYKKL
# Sequence of Nicotinamide N-methyltransferase (Homo sapiens) (P40261 whole entry, looked up): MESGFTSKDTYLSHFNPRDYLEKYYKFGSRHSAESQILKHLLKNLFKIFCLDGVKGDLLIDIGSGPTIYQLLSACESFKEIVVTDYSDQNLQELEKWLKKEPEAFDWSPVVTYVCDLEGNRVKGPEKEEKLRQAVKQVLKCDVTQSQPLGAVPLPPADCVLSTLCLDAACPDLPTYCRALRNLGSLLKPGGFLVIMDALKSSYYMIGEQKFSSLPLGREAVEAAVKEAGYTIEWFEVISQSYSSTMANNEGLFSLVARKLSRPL
# Sequence of Cytochrome P450 2C19 (Homo sapiens) (P33261 whole entry, looked up): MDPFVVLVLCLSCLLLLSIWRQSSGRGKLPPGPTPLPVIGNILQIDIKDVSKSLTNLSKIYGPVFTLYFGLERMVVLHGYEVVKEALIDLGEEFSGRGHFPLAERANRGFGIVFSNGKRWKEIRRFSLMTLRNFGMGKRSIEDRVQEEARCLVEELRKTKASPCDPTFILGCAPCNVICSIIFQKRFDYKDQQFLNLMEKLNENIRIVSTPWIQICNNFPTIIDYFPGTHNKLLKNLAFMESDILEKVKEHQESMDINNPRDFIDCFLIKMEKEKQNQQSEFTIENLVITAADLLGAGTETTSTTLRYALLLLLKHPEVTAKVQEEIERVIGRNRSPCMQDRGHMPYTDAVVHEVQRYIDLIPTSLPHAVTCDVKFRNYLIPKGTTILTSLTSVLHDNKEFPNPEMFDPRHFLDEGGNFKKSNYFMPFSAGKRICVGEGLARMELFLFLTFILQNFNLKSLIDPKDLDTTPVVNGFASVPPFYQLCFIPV
# Sequence of Cytochrome P450 3A4 (Homo sapiens) (P08684 whole entry, looked up): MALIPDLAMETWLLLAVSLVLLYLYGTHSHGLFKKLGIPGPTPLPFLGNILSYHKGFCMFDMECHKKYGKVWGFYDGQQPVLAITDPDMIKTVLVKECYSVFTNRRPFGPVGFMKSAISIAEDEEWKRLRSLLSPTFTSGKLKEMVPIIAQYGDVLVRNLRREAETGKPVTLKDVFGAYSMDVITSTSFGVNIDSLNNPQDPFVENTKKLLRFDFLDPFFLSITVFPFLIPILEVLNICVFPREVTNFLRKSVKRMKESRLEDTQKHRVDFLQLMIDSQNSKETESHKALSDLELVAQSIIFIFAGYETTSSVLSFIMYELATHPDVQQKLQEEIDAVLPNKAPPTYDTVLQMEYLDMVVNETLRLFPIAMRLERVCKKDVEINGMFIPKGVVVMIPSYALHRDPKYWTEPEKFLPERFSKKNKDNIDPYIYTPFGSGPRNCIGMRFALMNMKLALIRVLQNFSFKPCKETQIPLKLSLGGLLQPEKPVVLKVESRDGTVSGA
# Sequence of Catechol O-methyltransferase (Homo sapiens) (P21964 whole entry, looked up): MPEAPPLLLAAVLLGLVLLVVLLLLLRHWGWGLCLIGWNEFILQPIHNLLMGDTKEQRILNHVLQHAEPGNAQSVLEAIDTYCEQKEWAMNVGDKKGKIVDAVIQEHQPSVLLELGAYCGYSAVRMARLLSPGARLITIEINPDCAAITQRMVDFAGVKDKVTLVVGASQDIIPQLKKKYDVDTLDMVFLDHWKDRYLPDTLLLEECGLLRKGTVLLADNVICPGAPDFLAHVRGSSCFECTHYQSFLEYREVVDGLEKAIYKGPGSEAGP
# Sequence of 3',5'-cyclic-AMP phosphodiesterase 4B (Homo sapiens) (Q07343 whole entry, looked up): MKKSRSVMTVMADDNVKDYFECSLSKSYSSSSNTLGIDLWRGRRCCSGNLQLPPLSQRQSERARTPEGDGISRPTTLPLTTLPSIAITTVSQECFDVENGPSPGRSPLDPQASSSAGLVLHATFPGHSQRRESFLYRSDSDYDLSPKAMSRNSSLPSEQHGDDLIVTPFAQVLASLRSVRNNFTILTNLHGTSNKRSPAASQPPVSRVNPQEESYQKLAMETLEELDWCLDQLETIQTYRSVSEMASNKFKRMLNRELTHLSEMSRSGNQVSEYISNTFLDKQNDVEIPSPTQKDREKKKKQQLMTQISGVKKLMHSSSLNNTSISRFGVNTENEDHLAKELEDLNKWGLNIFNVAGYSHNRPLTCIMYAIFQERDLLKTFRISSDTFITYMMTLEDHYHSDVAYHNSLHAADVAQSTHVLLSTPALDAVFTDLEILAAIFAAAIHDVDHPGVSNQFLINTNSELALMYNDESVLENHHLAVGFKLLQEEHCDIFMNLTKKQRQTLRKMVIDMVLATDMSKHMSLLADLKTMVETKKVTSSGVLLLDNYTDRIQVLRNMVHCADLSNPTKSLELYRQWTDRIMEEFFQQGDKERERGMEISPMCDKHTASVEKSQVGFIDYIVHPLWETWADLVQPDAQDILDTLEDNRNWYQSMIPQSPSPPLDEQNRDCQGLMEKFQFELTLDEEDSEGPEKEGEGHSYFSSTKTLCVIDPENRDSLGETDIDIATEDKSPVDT
# Sequence of Glutathione peroxidase 1 (Homo sapiens) (P07203 whole entry, looked up): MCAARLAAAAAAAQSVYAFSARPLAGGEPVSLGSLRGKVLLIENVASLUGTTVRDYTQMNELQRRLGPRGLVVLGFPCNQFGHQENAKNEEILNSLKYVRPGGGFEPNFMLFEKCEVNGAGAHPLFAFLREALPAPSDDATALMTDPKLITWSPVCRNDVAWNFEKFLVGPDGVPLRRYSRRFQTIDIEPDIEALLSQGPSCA
compound,measurement,setting,value
Cc1cc(C)c(N(Cc2ccccc2)S(=O)(=O)c2ccc(OCCNC(=O)c3cc4ccccc4o3)cc2)c(C(=O)NO)c1,Potency,[1],inactive
same,Potency,[2],inactive
C=C[C@H]1CN2CCC1C[C@@H]2C(O)c1ccnc2ccc(OC)cc12 (stereo partly specified),Potency,[1],inactive
same,Potency,[3],inactive
same,Potency,[2],39.8 µM (active) and inactive
same,Potency,[4],inactive
N[C@@H](Cc1cc(CP(=O)(O)O)cc(-c2ccccc2Cl)c1)C(=O)O,Potency,[5],inactive
same,Potency,[6],> 46 µM (inactive)
same,Potency,[7],> 46 µM (inactive)
same,Potency,[8],inactive
same,Potency,[9],inactive
same,Potency,[10],inactive
same,Potency,[11],inactive
same,Potency,[1],inactive
same,Potency,[2],inactive
CCCCCCCC/C=C\CCCCCCCC(=O)OC[C@H](CO)OC(C)=O,"activity change, negative = inhibition",[1],16.8% [at 6.83 µM] (inactive)
same,"activity change, negative = inhibition",[12],-28% [at 3.88 µM] (inactive)
CNc1cc2c(Nc3cccc(Br)c3)ncnc2cn1,Potency,[1],inactive
same,Potency,[3],35.5 µM (active)
same,Potency,[2],2 µM (active)
same,Potency,[13],14.6 µM (active)
same,Potency,[4],20.6 µM (active)
same,activity,[14],-38.7%
same,Potency,[15],30.4 µM (active)
same,activity,[16],-23.8%
same,activity,[17],-74.4%
same,Potency,[18],inactive
CCOC(=O)c1c(C)[nH]c2ccc3c(c12)CN1CCc2cc(OC)ccc2[C@@H]1O3,Potency,[5],158 nM (active)
same,Potency,[6],> 46 µM (inactive)
same,Potency,[7],> 46 µM (inactive)
same,Potency,[8],inactive
same,Potency,[19],inactive
same,Potency,[20],inactive
same,Potency,[10],inactive
same,Potency,[11],inactive
same,Potency,[1],inactive
same,Potency,[2],inactive
CCCCC/C=C\C/C=C\CCCCCCCC(=O)O[C@@H](CO)COC(=O)CCCCCCCCCCCCCCCCC,"activity change, negative = inhibition",[1],7.9% [at 6.83 µM] (inactive)
same,"activity change, negative = inhibition",[12],6.55% [at 3.88 µM] (inactive)
CCCCC/C=C/C=C1/C(=O)C=C[C@@H]1C/C=C\CCCC(=O)O,"activity change, negative = inhibition",[1],2.18% [at 6.83 µM] (inactive)
same,"activity change, negative = inhibition",[12],-9.18% [at 3.88 µM] (inactive)
